Data on 40 molecules can be found in the supplement of paper PMC8975748.

Counter-ions that a name gives are not always drawn.

This experiment relates to Saccharomyces cerevisiae BY4741 SeMeCo community. Kind of experiment: z-score of subpopulation abundance vs DMSO median, subpopulation auxotrophic for HUM; higher = larger share of this subpopulation than in DMSO controls. The note with it: 10 µM; 24 h; SM minimal medium; subpopulation (auxotrophy): HUM. As to the method:
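Fluorescent four-plasmid SeMeCo (self-establishing metabolically cooperating S. cerevisiae BY4741 community; plasmids pH-mRuby2, pL-mWasabi, pU-eCFP, pM-TagRFP657) was grown 24 h in minimal SM medium with each Selleck FDA-approved drug at 10 µM in 384-well plates. Cells were fixed and imaged by high-content confocal microscopy. For each auxotrophic subpopulation (and the prototroph), a z-score gives the deviation from the DMSO vehicle-control population median.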
Turning to `CCCN1C[C@H](CSC)C[C@@H]2c3cccc4[nH]cc(c34)C[C@H]21` [Pergolide Mesylate], the “z-score of subpopulation abundance” value was -0.74.

As to `COc1cc2c(cc1OC)C1CC(=O)C(CC(C)C)CN1CC2` (stereo not given) [Tetrabenazine (Xenazine)], the “z-score of subpopulation abundance” value is -0.9.

For `CCC1=C[C@H]2CN3CCc4c([nH]c5ccccc45)[C@](C(=O)OC)(C2)[C@H]13` [Catharanthine], the “z-score of subpopulation abundance” value came to 0.29.

Take `CC[C@H]1[C@@H]2C[C@H]3[C@@H]4N(C)c5ccccc5[C@]45C[C@@H]([C@@H]2[C@H]5O)N3[C@@H]1O` [Ajmaline]: the “z-score of subpopulation abundance” value was -0.48.

Turning to `Cc1cc(C(C#N)c2ccc(Cl)cc2)c(Cl)cc1NC(=O)c1cc(I)cc(I)c1O` (stereo not given) [Closantel], the “z-score of subpopulation abundance” value was found to be 0.04.

Consider `COc1ccc2[nH]cc(CCN)c2c1` [5-Methoxytryptamine], for which the “z-score of subpopulation abundance” value stood at 0.46.

Turning to `CCOC(=O)Nc1ccc(NCc2ccc(F)cc2)cc1N` [Retigabine 2HCl], the “z-score of subpopulation abundance” value worked out at 0.72.

On to `C=CCN1C[C@H](C(=O)N(CCCN(C)C)C(=O)NCC)C[C@@H]2c3cccc4[nH]cc(c34)C[C@H]21` [Cabergoline], for which the “z-score of subpopulation abundance” value is -0.37.

On to `CN[C@@H]1[C@@H](O)[C@@H](O[C@@H]2[C@@H](O)[C@H](O[C@H]3O[C@H](CN)CC[C@H]3N)[C@@H](N)C[C@H]2N)OC[C@]1(C)O.CN[C@@H]1[C@@H](O)[C@@H](O[C@@H]2[C@@H](O)[C@H](O[C@H]3O[C@H]([C@@H](C)N)CC[C@H]3N)[C@@H](N)C[C@H]2N)OC[C@]1(C)O.CN[C@@H]1[C@@H](O)[C@@H](O[C@@H]2[C@@H](O)[C@H](O[C@H]3O[C@H]([C@@H](C)NC)CC[C@H]3N)[C@@H](N)C[C@H]2N)OC[C@]1(C)O` [Gentamicin Sulfate], for which the “z-score of subpopulation abundance” value was -0.69.

`C[N+]1(C)[C@@H]2C[C@@H](OC(=O)[C@H](CO)c3ccccc3)C[C@H]1[C@@H]1O[C@@H]12` [Methscopolamine]: the “z-score of subpopulation abundance” value is 0.63.

As to `CN(C)[C@@H]1C(=O)C(C(N)=O)=C(O)[C@@]2(O)C(=O)C3=C(O)c4c(O)cccc4[C@@](C)(O)[C@H]3[C@H](O)[C@@H]12` [Oxytetracycline Dihydrate], the “z-score of subpopulation abundance” value is -0.79.

On to `Oc1cc(Cl)ccc1Oc1ccc(Cl)cc1Cl` [Triclosan], for which the “z-score of subpopulation abundance” value is -1.9.

For `CC1(C)SC2C(N)C(=O)N2C1C(=O)O` (stereo not given) [6-Aminopenicillanic acid], the “z-score of subpopulation abundance” value was 0.65.

As to `NCCc1c[nH]c2ccc(O)cc12` [Serotonin HCl], the “z-score of subpopulation abundance” value worked out at 0.18.

On to `CN(C)[C@@H]1C(=O)C(C(N)=O)=C(O)[C@@]2(O)C(=O)C3=C(O)c4c(O)cccc4[C@@](C)(O)[C@H]3C[C@@H]12` [Tetracycline HCl], for which the “z-score of subpopulation abundance” value was 0.07.

In the case of `CCN(C)C(=O)Oc1cccc([C@H](C)N(C)C)c1` [Rivastigmine], the “z-score of subpopulation abundance” value was 0.66.

For the molecule `NCC(O)c1ccc(O)cc1` (racemic) [(+,-)-Octopamine HCl], the “z-score of subpopulation abundance” value is -0.21.

For `C[CH2][Hg][S]c1ccccc1C(=O)[O-].[Na+]` [Thimerosal], the “z-score of subpopulation abundance” value worked out at 14.9.

As for `N#Cc1nn(-c2c(Cl)cc(C(F)(F)F)cc2Cl)c(N)c1[S+]([O-])C(F)(F)F` (stereo not given) [Fipronil], the “z-score of subpopulation abundance” value is -0.76.

Turning to `COC(=O)C1=CCCN(C)C1` [Arecoline HBr], the “z-score of subpopulation abundance” value was -0.03.

Turning to `C=CN1CCCC1=O.II` [Povidone iodine], the “z-score of subpopulation abundance” value was 1.77.

As to `CN1[C@@H]2C[C@@H](OC(=O)[C@H](CO)c3ccccc3)C[C@H]1[C@@H]1O[C@@H]12` [Scopolamine HBr], the “z-score of subpopulation abundance” value was -0.97.

`C[N+](C)(C)CCCCCCCCCC[N+](C)(C)C` [Decamethonium Bromide]: the “z-score of subpopulation abundance” value is 0.18.

`CCCCCCCCCCCCCCCC[n+]1ccccc1` [Cetylpyridinium Chloride]: the “z-score of subpopulation abundance” value is 20.2.

Regarding `C=CC[C@]1(O)CC[C@H]2[C@@H]3CCC4=CC(=O)CCC4=C3C=C[C@@]21C` [Altrenogest], the “z-score of subpopulation abundance” value was -0.44.

As to `NC(=O)CN1CCCC1=O` [Piracetam], the “z-score of subpopulation abundance” value is 1.72.

For the molecule `CN(C)[C@@H]1C(=O)C(C(N)=O)=C(O)[C@@]2(O)C(=O)C3=C(O)c4c(O)ccc(Cl)c4[C@@](C)(O)[C@H]3C[C@@H]12` [Chlortetracycline HCl], the “z-score of subpopulation abundance” value is 0.05.

Regarding `CN(C)[C@@H]1C(=O)C(C(N)=O)=C(O)[C@@]2(O)C(=O)C3=C(O)c4c(O)cccc4[C@@](C)(O)[C@H]3[C@H](O)[C@@H]12` [Oxytetracycline (Terramycin)], the “z-score of subpopulation abundance” value was -0.11.

With `C=C(C)[C@H]1Cc2c(ccc3c2O[C@@H]2COc4cc(OC)c(OC)cc4[C@@H]2C3=O)O1` [Rotenone (Barbasco)], the “z-score of subpopulation abundance” value came to 0.94.

In the case of `COc1ccc2c3c([nH]c2c1)C(C)=NCC3` [Harmaline], the “z-score of subpopulation abundance” value is -6.26.

For the molecule `CC(=O)O[C@H]1C[C@@H]2CC[C@@H]3[C@H](CC[C@@]4(C)[C@H]3C[C@H]([N+]3(C)CCCCC3)[C@@H]4OC(C)=O)[C@@]2(C)C[C@@H]1[N+]1(C)CCCCC1` [Pancuronium dibromide], the “z-score of subpopulation abundance” value is -0.72.

`COc1ccc2c(c1)[C@]13CCCC[C@@H]1[C@H](C2)N(C)CC3` [Dextromethorphan hydrobromide hydrate]: the “z-score of subpopulation abundance” value is 0.2.

Take `O=C(O[C@H]1C[C@H]2CC[C@@H](C1)[N+]21CCCC1)C(O)(c1ccccc1)c1ccccc1` [Trospium chloride]: the “z-score of subpopulation abundance” value is -0.32.

As to `COc1ccc(C=O)cc1` [p-Anisaldehyde], the “z-score of subpopulation abundance” value is -0.95.

Regarding `O=[N+]([O-])C(Br)(CO)CO` [Bronopol], the “z-score of subpopulation abundance” value is -0.53.

In the case of `CNC1CC(N)C(O)C(OC2OC(CO)C(O)C3OC4(OC(C(N)CO)C(O)C(O)C4O)OC23)C1O` (stereo not given) [Hygromycin B], the “z-score of subpopulation abundance” value is -0.41.

In the case of `COc1ccc(C(CN(C)C)C2(O)CCCCC2)cc1` (stereo not given) [Venlafaxine HCl], the “z-score of subpopulation abundance” value is 0.07.

Take `Cc1cc(O)ccc1Cl` [Chlorocresol]: the “z-score of subpopulation abundance” value is -0.26.

Regarding `C[C@@H]1CC[C@H]2[C@@H](C)C(=O)O[C@@H]3O[C@@]4(C)CC[C@@H]1[C@]32OO4` [Artemisinin], the “z-score of subpopulation abundance” value was -0.49.

Consider `COc1ccc(C(CN(C)C)C2(O)CCCCC2)cc1` (stereo not given) [Venlafaxine], for which the “z-score of subpopulation abundance” value was found to be 0.51.
